Experimental data from the supplement of paper PMC11732987, “Enantioselective OTUD7B fragment discovery through chemoproteomics screening and high-throughput optimisation” (Communications Chemistry, 2025).

Assays:
Assay in all cases: log2 ratio of Biotin-Ahx-Ub-VS probe labelling (fragment/DMSO); higher = less target engagement (more negative = stronger competition), active = hit call of the paper (q ≤ 0.05, log2 ratio ≤ -1)
Conditions in all cases: compound concentration: 200 uM; treatment time: 3 h
[1] = target: T1, ALG13 (UniProt Q9NP73)
T1 sequence (whole entry): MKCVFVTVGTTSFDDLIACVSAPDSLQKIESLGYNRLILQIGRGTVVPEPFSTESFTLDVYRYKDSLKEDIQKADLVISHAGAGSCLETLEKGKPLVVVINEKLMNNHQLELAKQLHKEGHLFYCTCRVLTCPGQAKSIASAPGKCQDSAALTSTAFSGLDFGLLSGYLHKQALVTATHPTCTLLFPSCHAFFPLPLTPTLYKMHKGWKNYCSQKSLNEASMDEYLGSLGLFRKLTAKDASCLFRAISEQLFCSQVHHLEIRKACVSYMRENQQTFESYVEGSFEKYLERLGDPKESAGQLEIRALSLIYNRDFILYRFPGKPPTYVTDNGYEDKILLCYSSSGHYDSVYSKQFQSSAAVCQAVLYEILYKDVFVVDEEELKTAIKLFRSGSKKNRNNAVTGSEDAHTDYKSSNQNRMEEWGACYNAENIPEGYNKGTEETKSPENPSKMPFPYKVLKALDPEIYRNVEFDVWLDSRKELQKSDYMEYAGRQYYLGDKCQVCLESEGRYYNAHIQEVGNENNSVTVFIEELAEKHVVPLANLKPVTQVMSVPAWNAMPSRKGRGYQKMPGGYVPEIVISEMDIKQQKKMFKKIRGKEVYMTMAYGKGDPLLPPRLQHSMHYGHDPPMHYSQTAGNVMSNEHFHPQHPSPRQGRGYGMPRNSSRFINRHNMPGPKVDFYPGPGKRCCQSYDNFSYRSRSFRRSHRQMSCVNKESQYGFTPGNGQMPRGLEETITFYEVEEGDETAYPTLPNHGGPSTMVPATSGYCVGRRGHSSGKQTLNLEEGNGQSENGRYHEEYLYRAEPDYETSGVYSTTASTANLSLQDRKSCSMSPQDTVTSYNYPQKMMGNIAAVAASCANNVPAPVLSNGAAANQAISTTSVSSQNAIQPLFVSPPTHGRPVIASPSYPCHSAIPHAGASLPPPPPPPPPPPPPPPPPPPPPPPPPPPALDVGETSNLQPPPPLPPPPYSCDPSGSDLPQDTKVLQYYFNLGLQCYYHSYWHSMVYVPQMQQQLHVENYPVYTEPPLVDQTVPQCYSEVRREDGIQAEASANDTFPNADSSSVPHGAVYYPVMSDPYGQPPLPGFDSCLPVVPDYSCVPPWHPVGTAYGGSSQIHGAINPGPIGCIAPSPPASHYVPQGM
Outline: (§1)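 HEK293T lysate (495 µg per sample, in Tris/CHAPS/IGEPAL buffer with protease inhibitors) was treated in triplicate with fragment at 200 µM or with DMSO for 3 h. It was then treated with Biotin-Ahx-Ub-VS (0.5 µM final) for 1 h. Labelled DUBs were NeutrAvidin-enriched, digested with LysC and trypsin, and run by diaPASEF LC-MS/MS. Spectronaut label-free quantities were global-median-normalised. Values are average log2 ratios fragment/DMSO by unpaired t-test, using proteins with ≥2 unique peptides.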

[2] = target: ATXN3 (UniProt P54252)
ATXN3, sequence (P54252 whole entry): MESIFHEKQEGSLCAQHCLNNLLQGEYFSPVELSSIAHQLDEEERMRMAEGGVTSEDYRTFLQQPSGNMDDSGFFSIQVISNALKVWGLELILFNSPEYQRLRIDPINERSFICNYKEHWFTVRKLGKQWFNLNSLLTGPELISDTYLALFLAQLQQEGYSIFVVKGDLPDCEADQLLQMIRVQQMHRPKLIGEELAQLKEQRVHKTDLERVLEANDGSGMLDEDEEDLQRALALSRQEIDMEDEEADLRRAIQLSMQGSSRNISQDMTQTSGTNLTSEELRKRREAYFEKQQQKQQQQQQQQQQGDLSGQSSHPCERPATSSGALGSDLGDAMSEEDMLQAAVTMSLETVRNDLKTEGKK
Outline: as §1

[3] = target: T2, BAP1 (UniProt Q92560)
T2 sequence (whole entry): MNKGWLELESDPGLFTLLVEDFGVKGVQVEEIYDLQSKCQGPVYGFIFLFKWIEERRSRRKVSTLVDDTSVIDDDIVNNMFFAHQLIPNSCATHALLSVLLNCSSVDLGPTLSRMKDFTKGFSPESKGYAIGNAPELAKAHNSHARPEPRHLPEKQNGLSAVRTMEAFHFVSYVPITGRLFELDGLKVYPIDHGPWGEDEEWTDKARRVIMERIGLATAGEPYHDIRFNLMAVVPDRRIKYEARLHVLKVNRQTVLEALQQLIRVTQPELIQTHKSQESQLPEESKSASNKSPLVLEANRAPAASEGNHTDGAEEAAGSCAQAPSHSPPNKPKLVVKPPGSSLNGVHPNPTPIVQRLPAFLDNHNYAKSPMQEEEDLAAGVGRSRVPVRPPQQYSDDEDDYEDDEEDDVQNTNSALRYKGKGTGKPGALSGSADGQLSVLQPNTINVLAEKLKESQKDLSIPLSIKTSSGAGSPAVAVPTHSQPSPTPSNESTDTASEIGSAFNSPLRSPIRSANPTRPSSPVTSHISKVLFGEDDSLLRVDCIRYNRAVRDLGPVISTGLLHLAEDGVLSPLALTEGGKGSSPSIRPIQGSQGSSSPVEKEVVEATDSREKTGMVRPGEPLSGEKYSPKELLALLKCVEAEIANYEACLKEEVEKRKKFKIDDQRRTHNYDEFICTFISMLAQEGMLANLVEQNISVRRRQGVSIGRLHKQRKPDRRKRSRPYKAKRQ
Outline: as §1

[4] = target: EIF3F (UniProt O00303)
EIF3F, sequence (O00303 whole entry): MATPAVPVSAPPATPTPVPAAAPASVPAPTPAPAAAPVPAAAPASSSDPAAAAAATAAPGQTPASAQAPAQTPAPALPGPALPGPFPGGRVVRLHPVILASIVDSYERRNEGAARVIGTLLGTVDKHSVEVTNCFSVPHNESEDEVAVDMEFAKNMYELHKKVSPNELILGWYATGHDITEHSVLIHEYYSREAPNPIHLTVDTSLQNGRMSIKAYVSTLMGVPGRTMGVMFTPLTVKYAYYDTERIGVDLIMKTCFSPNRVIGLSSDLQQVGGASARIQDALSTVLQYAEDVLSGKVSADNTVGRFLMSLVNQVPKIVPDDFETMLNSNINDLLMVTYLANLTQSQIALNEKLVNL
Outline: as §1

[5] = target: EIF3H (UniProt O15372)
EIF3H, sequence (O15372 whole entry): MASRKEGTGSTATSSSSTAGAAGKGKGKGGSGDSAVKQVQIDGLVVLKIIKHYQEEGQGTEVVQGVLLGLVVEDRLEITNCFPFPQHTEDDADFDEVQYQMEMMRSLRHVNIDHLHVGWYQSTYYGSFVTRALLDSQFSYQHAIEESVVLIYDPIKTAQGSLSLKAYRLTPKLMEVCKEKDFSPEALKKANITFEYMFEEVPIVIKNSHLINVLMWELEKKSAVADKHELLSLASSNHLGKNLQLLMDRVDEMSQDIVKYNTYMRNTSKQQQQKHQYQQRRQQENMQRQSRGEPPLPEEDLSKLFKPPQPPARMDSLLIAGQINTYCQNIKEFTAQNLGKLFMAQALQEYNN
Outline: as §1

[6] = target: T3, FAM105A (UniProt Q9NUU6)
T3 sequence (whole entry): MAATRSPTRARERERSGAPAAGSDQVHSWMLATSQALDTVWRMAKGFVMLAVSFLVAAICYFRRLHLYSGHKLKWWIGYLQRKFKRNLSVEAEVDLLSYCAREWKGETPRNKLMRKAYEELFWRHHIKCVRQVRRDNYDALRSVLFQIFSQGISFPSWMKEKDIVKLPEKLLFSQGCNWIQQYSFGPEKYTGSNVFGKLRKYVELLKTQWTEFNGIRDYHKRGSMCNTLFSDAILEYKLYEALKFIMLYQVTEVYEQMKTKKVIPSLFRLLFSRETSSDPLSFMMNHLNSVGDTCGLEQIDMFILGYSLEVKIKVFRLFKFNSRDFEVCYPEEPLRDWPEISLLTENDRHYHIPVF
Outline: as §1

[7] = target: OTUB1 (UniProt Q96FW1)
OTUB1, sequence (Q96FW1 whole entry): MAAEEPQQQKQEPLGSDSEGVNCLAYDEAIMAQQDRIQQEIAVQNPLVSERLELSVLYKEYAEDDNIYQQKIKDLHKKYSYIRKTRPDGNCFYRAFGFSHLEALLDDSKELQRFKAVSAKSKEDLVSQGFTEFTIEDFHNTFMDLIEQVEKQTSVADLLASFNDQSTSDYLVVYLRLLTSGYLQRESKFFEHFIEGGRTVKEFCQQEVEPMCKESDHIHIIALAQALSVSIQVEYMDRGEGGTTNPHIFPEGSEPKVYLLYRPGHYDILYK
Outline: as §1

[8] = target: T4, OTUD4 (UniProt Q01804)
T4 sequence (whole entry): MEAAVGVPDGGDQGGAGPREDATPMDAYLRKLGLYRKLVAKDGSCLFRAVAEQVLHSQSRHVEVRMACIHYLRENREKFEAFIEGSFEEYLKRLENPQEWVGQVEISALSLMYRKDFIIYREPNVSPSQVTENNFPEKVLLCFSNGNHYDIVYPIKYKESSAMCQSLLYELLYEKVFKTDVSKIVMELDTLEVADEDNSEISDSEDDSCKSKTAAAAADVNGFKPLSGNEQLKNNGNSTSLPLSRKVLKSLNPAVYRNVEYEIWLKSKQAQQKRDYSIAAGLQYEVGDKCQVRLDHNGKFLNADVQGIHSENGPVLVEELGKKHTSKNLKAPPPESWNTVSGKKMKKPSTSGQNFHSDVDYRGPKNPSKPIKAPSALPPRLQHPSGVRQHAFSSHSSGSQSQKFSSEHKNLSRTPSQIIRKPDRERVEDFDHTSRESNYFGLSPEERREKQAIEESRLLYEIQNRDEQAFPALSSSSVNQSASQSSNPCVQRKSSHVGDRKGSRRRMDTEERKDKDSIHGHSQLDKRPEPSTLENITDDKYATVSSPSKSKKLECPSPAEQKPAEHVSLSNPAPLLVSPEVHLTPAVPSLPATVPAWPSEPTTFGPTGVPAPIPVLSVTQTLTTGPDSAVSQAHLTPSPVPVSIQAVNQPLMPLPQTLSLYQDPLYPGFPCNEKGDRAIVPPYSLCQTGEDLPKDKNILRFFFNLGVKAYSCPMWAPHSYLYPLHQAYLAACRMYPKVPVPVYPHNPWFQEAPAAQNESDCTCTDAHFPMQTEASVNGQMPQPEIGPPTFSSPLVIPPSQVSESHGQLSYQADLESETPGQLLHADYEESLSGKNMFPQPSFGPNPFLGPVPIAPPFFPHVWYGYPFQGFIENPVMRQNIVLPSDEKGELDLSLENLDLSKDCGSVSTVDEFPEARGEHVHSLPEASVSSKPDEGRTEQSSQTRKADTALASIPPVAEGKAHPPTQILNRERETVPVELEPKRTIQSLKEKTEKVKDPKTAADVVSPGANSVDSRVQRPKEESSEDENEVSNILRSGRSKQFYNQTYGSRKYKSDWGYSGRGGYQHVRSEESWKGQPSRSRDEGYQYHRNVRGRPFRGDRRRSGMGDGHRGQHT
Outline: as §1

[9] = target: T5, OTUD5 (UniProt Q96G74)
T5 sequence (whole entry): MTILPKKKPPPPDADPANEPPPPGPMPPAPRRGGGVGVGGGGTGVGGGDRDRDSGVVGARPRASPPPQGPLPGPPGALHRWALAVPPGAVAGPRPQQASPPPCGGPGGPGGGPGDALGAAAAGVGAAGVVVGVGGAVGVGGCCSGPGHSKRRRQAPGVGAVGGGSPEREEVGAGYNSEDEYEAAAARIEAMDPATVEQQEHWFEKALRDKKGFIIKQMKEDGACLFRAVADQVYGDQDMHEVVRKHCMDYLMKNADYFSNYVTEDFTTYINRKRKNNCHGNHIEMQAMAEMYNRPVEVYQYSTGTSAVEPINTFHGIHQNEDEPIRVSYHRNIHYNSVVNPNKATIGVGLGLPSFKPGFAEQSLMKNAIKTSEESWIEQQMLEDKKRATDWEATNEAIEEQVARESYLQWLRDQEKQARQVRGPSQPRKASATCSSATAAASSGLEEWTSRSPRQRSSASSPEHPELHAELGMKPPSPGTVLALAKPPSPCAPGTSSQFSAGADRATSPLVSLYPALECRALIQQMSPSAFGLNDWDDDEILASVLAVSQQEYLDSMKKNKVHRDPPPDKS
Outline: as §1

Measured: log2 ratio of Biotin-Ahx-Ub-VS probe labelling

O=C(CCl)NCc1cccc(F)c1
active: [3] -2.76
inactive: [1] -0.54 | [2] -0.297 | [4] -0.186 | [5] 0.138 | [6] 0.303 | [7] -0.181 | [8] -0.316 | [9] -0.429
